According to PubChem BioAssay (NCI):
This is part of a sample that, as a whole, favours compounds with a hit. Of some 79,000 tested, about 15% had one in any assay. A number with no mark means an inactive call. Active and inactive are the calls of the source. Cut-off read from the data, not from the text of the source: active = growth inhibition above about 70%; inactive = the rest.

Assay: NCI Yeast Anticancer Drug Screen. Data for the bub3 strain (AID 167)
Details: S. cerevisiae bub3 mutant strain, at 50.0 µM, active compounds read high
In short: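 Part of a panel of yeast mutants defective in DNA damage repair or cell cycle regulation. Each strain is grown with compound, and inhibition is calculated relative to solvent-treated cultures.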

Structure (SMILES)	growth inhibition
O=c1[nH]n(Cc2ccccn2)c2ccc([N+](=O)[O-])cc12	6.45%
CCOC(=O)CCCCCCC(=O)OCC	1.1%
O=C(O)CCC(=O)c1ccc2c3c1CCCC3CC2 (stereo not given)	17.2%
CCc1ccc(OC(C)=O)cc1	6.6%
Cc1ccc(/C(O)=C/C(=O)C(=O)NN=C(c2ccccc2)c2ccccc2)cc1	20.3%
CCCc1c(O)c(=O)c2c(OC)cc(OC)c3c4c(OC)cc(OC)c5c(=O)c(O)c(CCC)c(c1c23)c54	75.8% (active)
COc1ccc(C(O)Cc2ccccc2)cc1 (stereo not given)	-18.4%
O=C(CC12C3C4C1C1C2C3C41CC(=O)NO)NO (stereo not given)	-19.9%
Cc1ccc(S(=O)(=O)C2=c3nc4ccccc4cc3=C3C(=O)c4ccccc4C(=O)C32)cc1 (stereo not given)	-24.4%
Oc1ccc(Cl)cc1-c1cc(-c2ccccc2)nc(=S)[nH]1	-1.3%
c1ccc(-c2cc(-c3cc(-c4ccccc4)n(-c4ccccc4)n3)nn2-c2ccccc2)cc1	-14%
CC1=C(C(=O)Nc2ccccc2C)C(c2ccccc2)C(C(=O)Nc2ccccc2C)=C(C)N1	16.3%
O=C(/C=C/c1ccccc1)NC(=S)Nc1ccc(F)c([N+](=O)[O-])c1	21.6%
NCCSSCCCCSSCCN	-1.2%
Cc1c(-c2nc(N)nc(C3CC3)c2C)nc(N)nc1C1CC1	-26.8%
O=C1NC(N2CCCC(CO)C2)=N/C1=C\c1ccc(Cl)cc1 (stereo not given)	-17.8%
CC(C)C(=O)C(F)(F)F	28.6%
COc1cc2c(cc1OC)-c1cc3cc(OC)c(OC)cc3c(C)[n+]1CC2 (tested in a mixture with another compound)	11.4%
O=C1NC(N2CCCCC2)=N/C1=C\c1ccco1	-5.65%
Cc1ccc(/C=C/c2ccc3ccccc3c2)cc1	-4.8%

Structure (SMILES)	growth inhibition
CCCCCCCC/C=C/CCCCCCCC(=O)O	-16.2%
CC(=O)Nc1ccc(O)c(C(=O)O)c1	24.1%
CCCCCCCCCCN=C(N)CSSCC(N)=NCCCCCCCCCC	95% (active)
O=[N+]([O-])c1ccccc1OC1OC(CO)C(O)C(O)C1O (stereo not given)	-14.8%
Cc1ccc(S(=O)(=O)NNC(=O)c2cccnc2)cc1	-5.75%
COC1C=C(Br)C(=O)C(C)O1 (stereo not given)	21.2%
O=C(Nc1ccc(NC(=O)Nc2cc(C(F)(F)F)ccc2Oc2ccc(Cl)c(Cl)c2)cc1)Nc1cc(C(F)(F)F)ccc1Oc1ccc(Cl)c(Cl)c1	-35.1%
Clc1cccc[n+]1CCc1ccccc1	7.55%
O=C(O)C12C3CCC(CC3)C1(C(=O)O)C1CCC2C1 (stereo not given)	5.05%
CN(C)CC(CN(C)C)C(=O)C(C)(C)C	7.8%
Cc1ccc(NC(=O)c2cc3cc(N=Nc4ccc(Br)cc4)ccc3oc2=O)cc1	3.05%
O=C(NC(=S)Nc1cccc(Cl)c1)c1ccccc1	46.2%
Oc1ccc(-c2csc(Nc3ccccn3)n2)cc1O	97.7% (active)
CS(=O)(=O)N(CCC#N)c1ccc(C=O)cc1	-12.2%
N#CC1(C#N)CC1c1ccccc1 (stereo not given)	-2.9%
c1ccc(N=C2N=c3ccccc3=C2c2c(Nc3ccccc3)[nH]c3ccccc23)cc1	-4.7%
COC(=O)CN(CC(=O)OC)C(C)=O	13.5%
CCCCC(=O)c1cc2ccccc2c2ccccc12	10.5%
Cc1ccc(S(=O)(=O)NC2C(=O)c3ccccc3C(=O)C2n2ccnc2)cc1 (stereo not given)	7.8%
Cc1cn(CC(O)c2cc3ccccc3[nH]2)c(=O)[nH]c1=O (stereo not given)	9.65%
